# Assay results taken from PubChem BioAssay AID1851 (National Center for Advancing Translational Sciences (NCATS), 2009).
# Among all 16,000 compounds or so, about 5,800 (36%) were called active. Another 23% or so got no clear call; they are omitted. Calls follow the shape of the dose curve; as a rule, active = well fitted curve in the direction sought with a large enough effect; inconclusive = small, poorly fitted or top-dose-only effect, or effect the other way; inactive = no such curve, though single readings can be large or run the other way. The list shows a part of the results.
# Target: Cytochrome P450 2C19 (Homo sapiens) (UniProt P33261)
# Test: Cytochrome panel assay with activity outcomes
# Conditions: recombinant CYP, pro-luciferin dealkylation, luminescence, p450-cyp2c19; series mostly up to 57.1 µM
# % is scaled to controls: 0 for no effect and ±100 for the full control effect.
# Cytochrome P450 2C19 (Homo sapiens), sequence (P33261 whole entry, looked up): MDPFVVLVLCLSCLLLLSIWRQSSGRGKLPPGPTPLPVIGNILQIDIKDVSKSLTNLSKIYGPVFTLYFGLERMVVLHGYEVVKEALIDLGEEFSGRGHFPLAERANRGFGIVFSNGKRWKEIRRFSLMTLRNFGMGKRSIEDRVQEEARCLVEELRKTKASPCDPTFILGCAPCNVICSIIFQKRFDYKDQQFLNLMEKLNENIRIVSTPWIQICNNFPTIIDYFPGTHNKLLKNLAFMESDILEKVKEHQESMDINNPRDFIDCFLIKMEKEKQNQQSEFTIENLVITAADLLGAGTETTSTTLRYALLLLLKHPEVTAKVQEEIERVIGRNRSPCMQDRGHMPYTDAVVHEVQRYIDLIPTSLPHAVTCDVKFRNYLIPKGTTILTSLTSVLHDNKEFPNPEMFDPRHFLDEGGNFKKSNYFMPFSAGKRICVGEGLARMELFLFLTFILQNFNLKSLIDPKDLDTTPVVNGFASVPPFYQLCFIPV
SMILES,AC50,"activity, negative = inhibition"
CS(=O)(=O)c1cnc2c(-c3ccc(F)cc3)cnn2c1N,inactive,–
COc1cc(-c2nnc(SC/C=C/c3ccccc3)n2N)cc(OC)c1OC,15.8 µM (active),–
O=C(NCCOC(=O)c1ccc(C(=O)OCCNC(=O)c2cccnc2)s1)c1cccnc1,7.94 µM (active),–
O=C(CSc1nc(-c2ccccc2)cs1)N1CCc2ccccc21,2 µM (active),–
COc1ccc(S(=O)(=O)N(CC(=O)N2CCCC2)Cc2ccccc2)cc1,5.62 µM (active),–
CCCCC#Cc1ccccc1CC(=O)Nc1ccccc1,0.794 µM (active),–
C[C@@](N)(Cc1ccc(O)cc1)C(=O)O,inactive,–
COc1ccccc1CCn1c(=O)c(-c2cccc(F)c2)nc2cncnc21,1 µM (active),–
Cc1ccc(OCC(=O)N2CCN(c3ccc([N+](=O)[O-])c(N4CCOCC4)c3)CC2)cc1,14.1 µM (active),–
CC(=O)N1CCC(=O)N(C(C)C)c2ccccc21,inactive,–
O=C(OCc1nc2ccccc2s1)c1ccc(Br)s1,0.447 µM (active),–
Nc1ccc(CCNc2ncnc3c2ncn3[C@@H]2O[C@@H](CO)[C@H](O)[C@@H]2O)cc1,inactive,–
Cc1nn2c(NCC(C)C)c3c(nc2c1-c1ccccc1)CCC3,inactive,–
Cc1c(C)c(C)c(CC2(C)CSC2)c(CC2(C)CSC2)c1C,–,35.5% [at 11.4 µM] (inactive)
Cc1cc(N(CN2CCCC2=O)C(=O)c2ccc(F)cc2)no1,inactive,–
CO[C@H]1C[C@@H](O[C@@H]2[C@H](C)[C@H](O[C@@H]3O[C@@H](C)C[C@@H](N(C)C)[C@@H]3O)[C@H](C)C[C@]3(CO3)C(=O)[C@H](C)[C@H](O)[C@H](C)[C@H](C)OC(=O)[C@@H]2C)O[C@@H](C)[C@H]1O,inactive,–
COCCCN1C(=O)C(=O)/C(=C(/O)c2ccc(OC)cc2C)C1c1cccnc1 (stereo not drawn),inactive,–
CC(=O)Nc1ccc(NC(=O)C/C(C)=N/NC(=O)C(=O)N2CCCC2)cc1,inactive,–
Cc1cc(N)n2ncc(-c3ccc(Cl)cc3)c2n1,15.8 µM (active),–
O=C(COC(=O)c1cccnc1)c1ccc(Cl)c(Cl)c1,2.24 µM (active),–
CCOc1ccc(N2C(=O)CS/C2=N/NC(=O)COc2ccc3ccccc3c2)cc1,15.8 µM (active),–
COCCCNC(=O)C1CC(=O)N(CCc2ccc(OC)c(OC)c2)C1 (stereo not drawn),inactive,–
CC(=O)NC(NC(C)=O)c1ccc(Br)cc1,inactive,–
Cn1c(=O)c2[nH]c(-c3ccccc3)nc2n(C)c1=O,inactive,–

SMILES,AC50,"activity, negative = inhibition"
N#Cc1ccc(C(c2nnnn2Cc2ccccc2)N2CCCC2)cc1 (stereo not drawn),11.2 µM (active),–
CS(=O)(=O)N1CCC2(CCCN(c3ccncc3)C2)CC1,1.26 µM (active),–
CCOc1ccccc1NC(=O)C(=O)NCC1CCCN1CC (stereo not drawn),inactive,–
O=C(N/N=C1\CCCc2ccccc21)c1ccc([N+](=O)[O-])cc1Cl,4.47 µM (active),–
CC(C)C[C@H](NC(=O)[C@@H](O)[C@@H](N)Cc1ccccc1)C(=O)O,inactive,–
Cc1cccc2sc(NC(=O)C3c4ccccc4Oc4ccccc43)nc12,2.51 µM (active),–
COc1ccc(C(=O)Nc2ccc(NC(=O)c3ccco3)c(Cl)c2)cc1OC,inactive,–
COc1cccc(CNc2ccc3nc(-c4ccc(N)cc4)c(OC)n3n2)c1,inactive,–
CCC[C@@H]1C[C@@]1(CCC)C(NS(=O)(=O)c1cccc2cccnc12)c1ccc(Cl)cc1 (stereo partly drawn),3.16 µM (active),–
CCCn1nc2cc(C(=O)NCCCCc3ccccc3)ccc2c1OCC,6.31 µM (active),–
COCc1nnc(NC(=O)CSc2ccc(C)cc2)s1,3.55 µM (active),–
CCN(CC)CCN1C(=O)C(=O)/C(=C(/O)c2ccc(OC)cc2)C1c1cccs1 (stereo not drawn),14.1 µM (active),–
COc1cccc(-c2ccc3ncnc(Nc4ccccc4)c3c2)c1,0.501 µM (active),–
O[C@H](COc1ccccc1)CN1CCCCC1,–,3.88% [at 11.4 µM] (inactive)
NC(N)=N[C@H](CCC(=O)O)C(=O)O,inactive,–
CC(=O)N1c2ccc(S(=O)(=O)CCC(=O)O)cc2CC1C (stereo not drawn),inactive,–
COC(=O)c1[nH]c2cccc(OC)c2c1NC(=O)CN(C)CC1OCCO1,inactive,–
COC(=O)[C@@H]1CC[C@H](C)[C@@H](c2ccc(C)cc2)N1C(=O)c1ccc(/C=N\O[C@@H](C)c2cn([C@H](CO)Cc3ccccc3)nn2)cc1,3.98 µM (active),–
COc1ccccc1CNC(=O)CCCn1c(=O)c2ccccc2n(CC(=O)NC2CCCC2)c1=O,7.94 µM (active),–
Cc1nc(-c2cccnc2)sc1C(=O)Nc1ccc(Cl)cc1,11.2 µM (active),–
N#CC1=C(N)OC2=C(C(=O)CCC2)C12CCC1(CC2)OCCO1,inactive,–
COC(=O)c1ccc(NC(=O)c2cc3sccc3n2C)cc1,7.94 µM (active),–
CCOC(=O)c1c(NC(=O)Cn2cc([N+](=O)[O-])cn2)sc2c1CCC2,2 µM (active),–
Nc1cccc(OCc2nc(N)nc(N)c2-c2ccc(Cl)cc2)c1,–,-6.77% [at 11.4 µM] (inactive)
